Data reported in PubChem BioAssay (NCATS).
Records with an inconclusive call do not appear. Calls of active or inactive are those of the source. Calls follow the shape of the dose curve; as a rule, active = well fitted curve in the direction sought with a large enough effect; inconclusive = small, poorly fitted or top-dose-only effect, or another doubt; inactive = no such curve, though single readings can be large; an effect the other way counts as inactive or inconclusive.

Assays:
[1] = OV-KATE Cancer Cell Toxicity qHTS against the NCATS CANVASS Library (AID 1347345); also: % is scaled to controls: 0 for no effect and ±100 for the full control effect
In short: (§1)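 ATP content after 72 h treatment, detected by CellTiter-Glo luminescence (15min room-temperature development), reflects cell viability. Wells contained 1000 cells and received compounds at 11 concentrations.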

[2] = HPAF-II Cancer Cell Toxicity qHTS against the NCATS CANVASS Library (AID 1347346); also: series mostly up to about 38 µM; % is scaled to controls: 0 for no effect and ±100 for the full control effect; nearly all actives have a fitted effect of over 55% in size
In short: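 1000 HPAF-II cells/well; 4 h pre-incubation; 11-pnt compound titration; 72 h, 37 degrees C/5% CO2; CellTiter-Glo, 15 min RT; luminescence read.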

[3] = OV-SAHO Cancer Cell Toxicity qHTS against the NCATS CANVASS Library (AID 1347348); also: series mostly up to about 38 µM; % is scaled to controls: 0 for no effect and ±100 for the full control effect; nearly all actives have a fitted effect of over 55% in size
In short: as §1

[4] = COV-362 Cancer Cell Toxicity qHTS against the NCATS CANVASS Library (AID 1347352); also: series mostly up to about 38 µM; % is scaled to controls: 0 for no effect and ±100 for the full control effect
In short: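 1000 cells/well, 4 h pre-incubation 37 °C/5% CO2; 11-pnt titration; 72 h; CellTiter-Glo 15 min RT, luminescence.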

[5] = HPAF-II 24hr Apoptosis Induction qHTS against the NCATS CANVASS Library (AID 1347356); also: 0% is about no effect
In short: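 500 HPAF-II cells/well; compounds in 11-pnt qHTS; 24 h, 37 C/5% CO2; Caspase-Glo 3/7 added, 15 min RT dark; luminescence read. Doxorubicin control.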

[6] = HEK293 18hr Apoptosis Induction qHTS against the NCATS CANVASS Library (AID 1347357); also: 0% is about no effect
In short: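 HEK293 cells (500/well, DMEM + 10% FBS) treated with an 11-point series for 18 h at 37 degrees C. Caspase-3/7 activity read by Caspase-Glo luminescence after 15 min at room temperature.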

[7] = HPAF-II 12hr Apoptosis Induction qHTS against the NCATS CANVASS Library (AID 1347358); also: 0% is about no effect
In short: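 Caspase-Glo 3/7 luminescence (DEVD substrate) reports caspase activity in HPAF-II cells after 12 h compound treatment at 37 degrees C. Compounds were tested in an 11-point series. Doxorubicin served as control.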

[8] = HEK293 24hr Apoptosis Induction qHTS against the NCATS CANVASS Library (AID 1347359); also: 0% is about no effect
In short: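 HEK293 cells (500/well, DMEM + 10% FBS) were exposed to compounds in an 11-point series for 24 hours at 37 degrees C, then caspase-3/7 activity was read by Caspase-Glo DEVD luciferase luminescence after 15 min.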

[9] = HPAF-II 18hr Apoptosis Induction qHTS against the NCATS CANVASS Library (AID 1347360); also: 0% is about no effect
In short: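 HPAF-II cells at 500/well were exposed for 18 h at 37 C to an 11-point compound series. Caspase-3/7 activity was read by Caspase-Glo luminescence after 15 min at RT.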

[10] = biological target: Luciferin 4-monooxygenase (Photinus pyralis) (UniProt P08659); assay: Firefly luciferase counterscreen qHTS: Assay Interference Panel against the NCATS CANVASS Library (AID 1347363); also: series mostly up to about 57 µM; 0% is about no effect
In short: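 Purified P. pyralis luciferase was added to compounds (11-point series) preincubated 15 min at room temperature with substrate containing 0.013 mM D-luciferin and 0.013 mM ATP; luminescence was read after 5 min.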

[11] = KB-3-1 Cancer Cell Toxicity qHTS against the NCATS CANVASS Library (AID 1347366); also: series mostly up to about 46 µM; % is scaled to controls: 0 for no effect and ±100 for the full control effect; nearly all actives have a fitted effect of over 75% in size
In short: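 KB-3-1 cells (500/well) in DMEM with 10% FBS were exposed to compounds for 72 h at 37C. Viability was read by CellTiter-Glo luminescence.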

[12] = MCF7 Cancer Cell Toxicity qHTS against the NCATS CANVASS Library (AID 1347369); also: series mostly up to about 46 µM; % is scaled to controls: 0 for no effect and ±100 for the full control effect
In short: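 MCF7 cells (500/well) were exposed 72 h at 37 °C to compounds in an 11-point series. Viability was read as ATP content by CellTiterGlo luminescence.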

[13] = qHTS for ATAD5 Antagonist screened against the NCATS CANVASS Library (AID 1347370);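 also: HEK293T cells carrying an ATAD5 luciferase reporter co-treated with 10 µM 5-fluorouridine; series mostly up to about 46 µM; % is scaled to controls: 0 for no effect and ±100 for the full control effect; nearly all actives have a fitted effect of over 65% in size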
In short: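 HEK293T-ATAD5 luc reporter, 2000 cells/well; 5hr attach; cpd + 10 uM 5-FUrd; 16hr 37C, 5% CO2. Readouts: CellTiter-Fluor fluorescence (1hr), then Amplite luciferase luminescence (30min RT).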

[14] = J3T Cancer Cell Toxicity qHTS against the NCATS CANVASS Library (AID 1347371);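 as to activity change, negative = cytotoxicity: J3T is a canine glioma cancer cell line seeded at 500 cells per well; series mostly up to about 46 µM; % is scaled to controls: 0 for no effect and ±100 for the full control effect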
In short: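 Dog glioma J3T, 500 cells/well; cpd 11-pt qHTS; 72 hr, 37C/5% CO2; CellTiterGlo ATP luminescence readout.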

[15] = biological target: Nuclear receptor subfamily 1 group I member 3 (Homo sapiens) (UniProt Q14994); assay: qHTS for Constitutive Androstane Receptor (CAR) Agonist screened against the NCATS CANVASS Library (AID 1347373);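 also: every well also contained 1.5 µM PK11195 alongside the test compound; 0% is about no effect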
In short: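 Luciferase read-out (ONE-Glo, 30 min RT) of CYP2B6-2.2kb promoter activity in double-stable HepG2-hCAR cells after 24hr compound exposure with 1.5uM PK11195 present; viability measured first by CellTiter-Fluor.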

[16] = 10-beta competent E. coli microbial cell viability qHTS against the NCATS CANVASS Library (AID 1347376); also: series mostly up to about 46 µM; 0% is about no effect
In short: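 Luminescence from BacTiter-Glo ATP detection served as the viability read-out; bacteria (0.2 OD) had been incubated overnight at 37C with pin-transferred compounds at 11 concentrations.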

[17] = qHTS for Inflammasome Signaling Inhibitors: IL-1-beta AlphaLISA screen against the NCATS CANVASS Library (AID 1347379);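 also: human THP-1 cells primed with LPS then triggered with ATP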;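 as to activity change, negative = inhibition: secreted IL-1B measured as AlphaLISA emission at 615 nm; % is scaled to controls: 0 for no effect and ±100 for the full control effect; lower signal means less IL-1B release which is the wanted effect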
In short: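 THP-1, 1 hr compound pre-incubation, then LPS 250 ng/mL + ATP 1.25 mM (final); 16 hr total with compound; IL-1B AlphaLISA, ex 680/em 615 nm; 11-point qHTS, up to 57.5 uM final.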

[18] = Inflammasome Signaling qHTS Counterscreen: IL-1-beta AlphaLISA counterscreen against the NCATS CANVASS Library (AID 1347381);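 also: cell-free check with purified IL-1β in medium and no THP-1 cells; series mostly up to about 57 µM; 0% is about no effect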
In short: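 Here, no cellular stimulation occurs; compounds in an 11-point series meet 4 pg purified IL-1-beta directly. Bead-based AlphaLISA detection follows (1 h acceptor/antibody, then 30 min donor, dark, room temperature), with excitation at 680 nm.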

[19] = Cytotoxicity qHTS for assessment of Hepg2 cells membrane integrity screened against the NCATS CANVASS Library (AID 1347387)
In short: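 LDH release read by fluorescence (560 nm ex/590 nm em) after CytoTox-ONE addition and 10 min RT; signal tracks lysed cells. HepG2, 2000 cells/well, plated overnight; compound 5 hr, 37C, 5% CO2, final 0.59 nM - 46 uM, 11 points.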

[20] = Viability qHTS for inhibitors of the SERCaMP assay screened against the NCATS CANVASS Library (AID 1347400); also: series mostly up to about 92 µM; % is scaled to controls: 0 for no effect and ±100 for the full control effect; nearly all actives have a fitted effect of over 70% in size
In short: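 CellTiter-Glo luminescence readout after 48 h compound exposure (11-pnt qHTS series) of SH-SY5Y-GLuc SERCaMP MJH297 cells seeded at 1000 cells/well; bortezomib positive control.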

Luciferin 4-monooxygenase (Photinus pyralis), sequence (P08659 whole entry, looked up): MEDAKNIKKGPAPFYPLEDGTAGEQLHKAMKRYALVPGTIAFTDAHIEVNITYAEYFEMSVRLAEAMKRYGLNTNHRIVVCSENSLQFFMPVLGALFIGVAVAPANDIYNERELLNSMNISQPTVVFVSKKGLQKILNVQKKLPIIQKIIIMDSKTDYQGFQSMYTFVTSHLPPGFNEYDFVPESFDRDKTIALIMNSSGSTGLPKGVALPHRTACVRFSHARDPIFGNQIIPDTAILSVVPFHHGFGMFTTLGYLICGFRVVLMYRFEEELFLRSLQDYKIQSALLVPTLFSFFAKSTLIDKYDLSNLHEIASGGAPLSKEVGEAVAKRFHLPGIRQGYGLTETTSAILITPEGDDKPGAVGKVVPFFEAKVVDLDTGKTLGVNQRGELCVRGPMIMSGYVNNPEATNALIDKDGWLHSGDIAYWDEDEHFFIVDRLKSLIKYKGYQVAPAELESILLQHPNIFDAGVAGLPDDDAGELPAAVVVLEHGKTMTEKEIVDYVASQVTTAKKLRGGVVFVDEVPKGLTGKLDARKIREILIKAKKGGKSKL
Nuclear receptor subfamily 1 group I member 3 (Homo sapiens), sequence (Q14994 whole entry, looked up): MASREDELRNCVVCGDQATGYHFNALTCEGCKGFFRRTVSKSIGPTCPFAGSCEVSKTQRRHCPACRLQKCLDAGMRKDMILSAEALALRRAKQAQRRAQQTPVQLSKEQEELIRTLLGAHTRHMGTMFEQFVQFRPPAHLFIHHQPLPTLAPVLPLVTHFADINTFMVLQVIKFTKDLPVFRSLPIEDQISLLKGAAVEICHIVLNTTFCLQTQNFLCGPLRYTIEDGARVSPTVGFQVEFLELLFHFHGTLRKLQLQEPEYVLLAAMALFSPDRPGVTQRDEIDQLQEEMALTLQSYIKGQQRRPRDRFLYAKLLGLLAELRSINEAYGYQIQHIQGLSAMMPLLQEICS

CC1C(=O)C23CCC1C[C@]21O[C@@H]2C(C)(C)C=CC(=O)[C@@]23COC1=O (some centres undefined)
inactive: Potency [1] | Potency [2] | Potency [3] | Potency [4] | outcome [5] | Potency [6] | Potency [7] | Potency [8] | Potency [9] | Potency [10] | Potency [11] | Potency [12] | Potency [13] | Potency [14] | outcome [15] | outcome [16] | Potency [17] | outcome [18] | outcome [19] | Potency [20]

COc1ccc([C@@H]2c3cc(OC)c(OC)cc3C(=O)[C@H](C)C2C)cc1OC (some centres undefined)
inactive: activity change, negative = cytotoxicity [1] -0.626% [at 7.64 µM] | activity change, negative = cytotoxicity [2] 3.84% [at 7.64 µM] | activity change, negative = cytotoxicity [3] -3.3% [at 7.64 µM] | activity change, negative = cytotoxicity [4] -1.95% [at 7.64 µM] | caspase activation [5] 1.81% [at 9.19 µM] | caspase activation [6] 3.8% [at 9.19 µM] | caspase activation [7] 2.3% [at 9.19 µM] | activation [8] 3.39% [at 9.19 µM] | caspase activation [9] 1.74% [at 9.19 µM] | activity change, negative = inhibition [10] 4.08% [at 11.5 µM] | activity change, negative = cytotoxicity [11] 8.45% [at 9.19 µM] | activity change, negative = cytotoxicity [12] -14.7% [at 9.17 µM] | activity change, negative = inhibition [13] -23.2% [at 9.19 µM] | outcome [14] inactive [at 9.19 µM] | activation [15] 1.07% [at 9.19 µM] | outcome [17] inactive [at 11.5 µM] | activity change, negative = inhibition [18] -8.6% [at 11.5 µM] | cytotoxicity (LDH release) [19] 0.689 [at 9.19 µM] | activity change, negative = cytotoxicity [20] 9.45% [at 18.4 µM]

C=C1[C@H]2CC[C@@]3(C=CC(=O)[C@@](C)(CCC(=O)Nc4c(O)ccc(C(=O)O)c4O)C3C2)[C@H]1O (some centres undefined)
inactive: Potency [1] | Potency [2] | Potency [3] | Potency [4] | outcome [5] | Potency [6] | Potency [7] | Potency [8] | Potency [9] | Potency [10] | Potency [11] | Potency [12] | Potency [13] | Potency [14] | outcome [15] | outcome [16] | Potency [17] | outcome [18] | outcome [19] | Potency [20]
